# Results from article PMC11006913.
# Substitutions are numbered along the chain they refer to.
# What was measured:
# Test in all cases: PBM; 200 nM protein, PBS
# Conditions in all cases: dsDNA, one strand shown
# SHOX [1] = molecular target: SHOX (Homo sapiens, UniProt O15266 103-189)
# HOXB9 [2] = molecular target: HOXB9 (Homo sapiens, UniProt P17482 171-250, T197M)
# HOXB9 [3] = molecular target: HOXB9 (Homo sapiens, UniProt P17482 171-250)
# SHOX [4] = molecular target: SHOX (Homo sapiens, UniProt O15266 103-189, R173C)
# Chain of SHOX (Homo sapiens, UniProt O15266 103-189, R173C) (O15266 103-189 R173C): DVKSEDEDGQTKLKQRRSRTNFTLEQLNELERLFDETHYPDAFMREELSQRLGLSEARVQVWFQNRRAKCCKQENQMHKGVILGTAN
# HOXB9 [5] = molecular target: HOXB9 (Homo sapiens, UniProt P17482 171-250, R186Q)
# Chain of HOXB9 (Homo sapiens, UniProt P17482 171-250, R186Q) (P17482 171-250 R186Q): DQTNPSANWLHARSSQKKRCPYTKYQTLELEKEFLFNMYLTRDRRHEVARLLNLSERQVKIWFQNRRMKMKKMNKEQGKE
# NKX3-2 [6] = molecular target: NKX3-2 (Homo sapiens, UniProt P78367 192-278, P234S)
# Chain of NKX3-2 (Homo sapiens, UniProt P78367 192-278, P234S) (P78367 192-278 P234S): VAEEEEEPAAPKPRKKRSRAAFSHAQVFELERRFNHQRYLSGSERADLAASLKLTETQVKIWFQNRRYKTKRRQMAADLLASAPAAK
# NKX3-2 [7] = molecular target: NKX3-2 (Homo sapiens, UniProt P78367 192-278)
# Chain of NKX3-2 (Homo sapiens, UniProt P78367 192-278) (P78367 192-278): as the sequence (P78367 192-278 P234S) above, with S43P counted along it
# SIX6 [8] = molecular target: T1, SIX6 (Homo sapiens, UniProt O95475 114-200, L167I)
# T1 sequence: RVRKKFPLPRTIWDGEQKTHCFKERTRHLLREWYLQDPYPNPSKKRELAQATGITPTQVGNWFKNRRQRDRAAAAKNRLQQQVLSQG
# SIX6 [9] = molecular target: T2, SIX6 (Homo sapiens, UniProt O95475 114-200, L143V)
# T2 sequence: T1 sequence with L30V, I54L
# SIX6 [10] = molecular target: T3, SIX6 (Homo sapiens, UniProt O95475 114-200, H141N)
# T3 sequence: T1 sequence with H28N, I54L
# SIX6 [11] = molecular target: T4, SIX6 (Homo sapiens, UniProt O95475 114-200, T165P)
# T4 sequence: T1 sequence with T52P, I54L
# SIX6 [12] = molecular target: T5, SIX6 (Homo sapiens, UniProt O95475 114-200, L167M)
# T5 sequence: T1 sequence with I54M
# SIX6 [13] = molecular target: T6, SIX6 (Homo sapiens, UniProt O95475 114-200, L143M)
# T6 sequence: T1 sequence with L30M, I54L
# SIX6 [14] = molecular target: T7, SIX6 (Homo sapiens, UniProt O95475 114-200, L143I)
# T7 sequence: T1 sequence with L30I, I54L
# SIX6 [15] = molecular target: T8, SIX6 (Homo sapiens, UniProt O95475 114-200, T165G)
# T8 sequence: T1 sequence with T52G, I54L
# SIX6 [16] = molecular target: T9, SIX6 (Homo sapiens, UniProt O95475 114-200, T139Q)
# T9 sequence: T1 sequence with T26Q, I54L
# SIX6 [17] = molecular target: T10, SIX6 (Homo sapiens, UniProt O95475 114-200, T165A)
# T10 sequence: T1 sequence with T52A, I54L
# SIX6 [18] = molecular target: T11, SIX6 (Homo sapiens, UniProt O95475 114-200, L167V)
# T11 sequence: T1 sequence with I54V
# SIX6 [19] = molecular target: T12, SIX6 (Homo sapiens, UniProt O95475 114-200)
# T12 sequence: T1 sequence with I54L
# SIX6 [20] = molecular target: T13, SIX6 (Homo sapiens, UniProt O95475 114-200, T165I)
# T13 sequence: T1 sequence with T52I, I54L
# Chain of SHOX (Homo sapiens, UniProt O15266 103-189) (O15266 103-189): as the sequence (O15266 103-189 R173C) above, with C71R counted along it
# Chain of HOXB9 (Homo sapiens, UniProt P17482 171-250, T197M) (P17482 171-250 T197M): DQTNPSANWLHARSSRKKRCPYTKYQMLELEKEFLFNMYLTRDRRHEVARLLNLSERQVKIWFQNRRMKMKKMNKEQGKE
# Chain of HOXB9 (Homo sapiens, UniProt P17482 171-250) (P17482 171-250): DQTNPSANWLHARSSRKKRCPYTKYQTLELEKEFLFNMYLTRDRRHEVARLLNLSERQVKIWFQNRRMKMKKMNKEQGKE
sequence,measurement,setting,value
AAATTATC,binding signal,SHOX [1],"10.4 upbm affinity estimate (log intensity, higher = more binding, comparable within an allelic series)"
GCCGGGCA,binding signal,SHOX [1],"7.25 upbm affinity estimate (log intensity, higher = more binding, comparable within an allelic series)"
same,binding signal,HOXB9 [2],"8.48 upbm affinity estimate (log intensity, higher = more binding, comparable within an allelic series)"
same,binding signal,HOXB9 [3],"8.45 upbm affinity estimate (log intensity, higher = more binding, comparable within an allelic series)"
same,binding signal,SHOX [4],"7.18 upbm affinity estimate (log intensity, higher = more binding, comparable within an allelic series)"
same,binding signal,HOXB9 [5],"8.59 upbm affinity estimate (log intensity, higher = more binding, comparable within an allelic series)"
same,binding signal,NKX3-2 [6],"10.6 upbm affinity estimate (log intensity, higher = more binding, comparable within an allelic series)"
same,binding signal,NKX3-2 [7],"10.6 upbm affinity estimate (log intensity, higher = more binding, comparable within an allelic series)"
CTTATAGA,binding signal,SHOX [1],"8.03 upbm affinity estimate (log intensity, higher = more binding, comparable within an allelic series)"
CCGGCCAC,binding signal,SHOX [1],"7.3 upbm affinity estimate (log intensity, higher = more binding, comparable within an allelic series)"
same,binding signal,SIX6 [8],"8.84 upbm affinity estimate (log intensity, higher = more binding, comparable within an allelic series)"
same,binding signal,SIX6 [9],"8.77 upbm affinity estimate (log intensity, higher = more binding, comparable within an allelic series)"
same,binding signal,SIX6 [10],"8.85 upbm affinity estimate (log intensity, higher = more binding, comparable within an allelic series)"
same,binding signal,SIX6 [11],"8.87 upbm affinity estimate (log intensity, higher = more binding, comparable within an allelic series)"
same,binding signal,SIX6 [12],"8.86 upbm affinity estimate (log intensity, higher = more binding, comparable within an allelic series)"
same,binding signal,SIX6 [13],"8.73 upbm affinity estimate (log intensity, higher = more binding, comparable within an allelic series)"
same,binding signal,SIX6 [14],"8.81 upbm affinity estimate (log intensity, higher = more binding, comparable within an allelic series)"
same,binding signal,SIX6 [15],"8.89 upbm affinity estimate (log intensity, higher = more binding, comparable within an allelic series)"
same,binding signal,SIX6 [16],"8.81 upbm affinity estimate (log intensity, higher = more binding, comparable within an allelic series)"
same,binding signal,SIX6 [17],"8.81 upbm affinity estimate (log intensity, higher = more binding, comparable within an allelic series)"
same,binding signal,SHOX [4],"7.14 upbm affinity estimate (log intensity, higher = more binding, comparable within an allelic series)"
same,binding signal,SIX6 [18],"8.82 upbm affinity estimate (log intensity, higher = more binding, comparable within an allelic series)"
same,binding signal,SIX6 [19],"8.74 upbm affinity estimate (log intensity, higher = more binding, comparable within an allelic series)"
same,binding signal,SIX6 [20],"8.83 upbm affinity estimate (log intensity, higher = more binding, comparable within an allelic series)"
